High-throughput results deposited in PubChem by several laboratories.
NSD2 HMT inh: NSD2 histone methyltransferase inhibitors, primary screen, biochemical, AlphaScreen, single concentration, set 2. Histone-lysine N-methyltransferase NSD2 (Homo sapiens), O96028. NSD2 peptide methylation, 120 min. inhibition, % at 12.5 µM. 0.54% of 310,000 active. AID 743445, 2014; in the data active = inhibition above about 50%
V-ATPase pHluor: regulators of yeast V-ATPase proton pumping, primary screen, pHLuorin cytosolic pH fluorescence; AID 504577, 2011; S. cerevisiae; response, % at 10 µM; 0.37% of 350,000 active; in the data active = response mostly above about 7.3%, no sharp cut-off; inactive = mostly below about 5.4%; also: actives read high
Rce1 inh: yeast Rce1p protease inhibitors, primary screen, biochemical, fluorescence, cell-free homogeneous; 0.27% of 290,000 active; yeast membranes, quenched prenylated peptide cleavage fluorescence; calls only;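 active = fall in fluorescence gain of 50% or more versus controls, with final raw signal at or below 3038400; inconclusive = same 50% fall but final raw signal above 3038400; inactive = fall in fluorescence gain under 50%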;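 also: plate controls were neutral control wells for no effect and wells lacking membranes for full effect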
Target sequence (Q03530 whole entry, looked up): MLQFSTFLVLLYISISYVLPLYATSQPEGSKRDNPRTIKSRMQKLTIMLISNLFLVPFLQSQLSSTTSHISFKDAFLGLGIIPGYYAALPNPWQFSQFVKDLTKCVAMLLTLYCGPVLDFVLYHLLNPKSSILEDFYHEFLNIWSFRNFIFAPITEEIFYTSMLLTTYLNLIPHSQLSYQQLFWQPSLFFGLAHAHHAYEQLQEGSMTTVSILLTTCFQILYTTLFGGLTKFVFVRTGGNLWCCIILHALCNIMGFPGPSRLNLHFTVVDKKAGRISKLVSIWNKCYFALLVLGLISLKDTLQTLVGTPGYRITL
NPR2 activator: human GC-B receptor activators, primary screen, HEK293 GC-B cells, cGMP TR-FRET, EC30 CNP; 0% at EC30 CNP, 100% saturating CNP; 0.11% of 370,000 active; activation, % at 10 µM; Atrial natriuretic peptide receptor 2 (Homo sapiens), P20594;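 active = activation at 10 µM reaching about 35% in either raw or pattern-adjusted values, limit read from the data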
NPR1 activator: GC-A stimulated cGMP production enhancers – HEK293 GC-A cells, cGMP TR-FRET, EC30 ANP, primary screen; Atrial natriuretic peptide receptor 1 (Homo sapiens), P16066; 0% at EC30 ANP, 100% saturating ANP; activation, % at 10 µM; 0.14% of 370,000 active; AID 1671463, 2021; in the data active = activation above about 40%
Efflux pump mplx: inhibitors of Candida efflux pumps in yeast, primary screen, S. cerevisiae, Nile Red, multiplex. S. cerevisiae Candida pump triplex. inhibition, % at 10 µM. 0.44% of 330,000 active. AID 485275, 2010;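 active = plate passing quality check with inhibition over a set limit, or well fluorescence over plate mean plus 4 SD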;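 also: Nile Red retained in pooled yeast measured as flow cytometry median fluorescence; 0% = buffer negative control and 100% = Enniatin B positive control; higher means more Nile Red kept so more efflux inhibition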
Cmpd fluor yeast: compound fluorescence in yeast efflux pump counter-screen | shares compounds with Efflux pump mplx | S. cerevisiae AD/pABC3, flow cytometry | fluorescence ratio to DMSO, % at 10 µM | 4% of 1,700 active;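 active = fluorescence ratio to DMSO above its plate's cutoff, the plate mean ratio plus 5 SD, cut at about 210% in these data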;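 also: unstained yeast with no Nile Red so the signal is compound autofluorescence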
CaMdr1 efflux inh: inhibitors of Candida albicans Mdr1 efflux, confirmation, flow cytometry, singleplex, Cherry Pick1 set; shares compounds with Efflux pump mplx; S. cerevisiae AD/CaMDR1, Nile Red efflux; inhibition, % at 10 µM; 1% of 1,700 active; AID 588518, 2011; in the data active = inhibition above about 26%;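 also: 0% = DMSO vehicle and 100% = reference inhibitor; higher means more Nile Red retained so more efflux inhibition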
Cdr2 pump inh: inhibitors of Candida albicans Cdr2 efflux pump, confirmation, S. cerevisiae AD/CaCDR2, flow cytometry, cherry pick 1, singleplex. shares compounds with Efflux pump mplx. 4% of 1,700 active. AID 588520, 2011. Nile Red retention ratio vs DMSO, % at 10 µM. Nile Red retention; in the data active = Nile Red retention ratio vs DMSO above about 190%;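 also: higher ratio means more blocking of Cdr2 efflux of the dye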
Cdr1 pump inh: inhibitors of Candida albicans Cdr1 efflux pump, confirmation, S. cerevisiae AD/CaCDR1, flow cytometry, cherry pick 1, singleplex; shares compounds with Efflux pump mplx; Nile Red efflux; inhibition, % at 10 µM; 1% of 1,700 active; AID 588522, 2011;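 active = inhibition above the screen-wide mean plus twice its standard deviation, cut at about 32% in these data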
* hit, by the source's call; i = inactive; u = inconclusive; x = not tested or not shown; + = active, no number. An excerpt weighted towards active compounds, which were near 1.6% of everything screened.

SMILES | NSD2 HMT inh | V-ATPase pHluor | Rce1 inh | NPR2 activator | NPR1 activator | Efflux pump mplx | others
O=C(Cc1ccc(F)cc1)OCC(=O)N1CCN(S(=O)(=O)c2ccc(Cl)cc2)CC1 | -3 | 5 | i | -2 | 2 | 0.5* | Cmpd fluor yeast=105;CaMdr1 efflux inh=0;Cdr2 pump inh=95;Cdr1 pump inh=0
CCOc1ccccc1NC(=S)NC1CC2CCC1C2 (stereo not given) | -2 | -5 | i | x | x | 1.1* | Cmpd fluor yeast=102;CaMdr1 efflux inh=0;Cdr2 pump inh=108;Cdr1 pump inh=0
O=C(N/N=C/c1cccs1)c1ccc2c(c1)OCO2 | 0 | 8 | i | 3 | 1 | 11* | Cmpd fluor yeast=95;CaMdr1 efflux inh=0;Cdr2 pump inh=112;Cdr1 pump inh=0
Cc1ccc(-c2nnc(SCC(=O)NN=Cc3c[nH]c4ccccc34)n2-c2ccccc2)cc1 | -3 | x | x | -8 | -13 | x
Cc1ccc(-c2nnc(Nc3ccc4c(c3)OCO4)c3ccccc23)cc1S(=O)(=O)NCCO | 1 | 1 | i | 8 | 9 | 13* | Cmpd fluor yeast=106;CaMdr1 efflux inh=0;Cdr2 pump inh=107;Cdr1 pump inh=0
Cc1ccnc(SC2CC(=O)N(c3ccc(Br)cc3)C2=O)n1 (stereo not given) | -2 | -1 | i | -1 | -1 | 1.1* | Cmpd fluor yeast=83;CaMdr1 efflux inh=0;Cdr2 pump inh=83;Cdr1 pump inh=0
Cc1ccc(-c2cc(NC(=O)CCl)n(-c3ccccc3)n2)cc1 | 4 | -2 | i | -7 | 14 | 0
CNCc1ccccc1OCC(=O)Nc1ccccc1 | 40 | -4 | i | 2 | 2 | 8.2* | Cmpd fluor yeast=106;CaMdr1 efflux inh=0;Cdr2 pump inh=106;Cdr1 pump inh=0
CN1CCc2nc(NC(=O)COc3ccc4ccccc4c3)sc2C1 | 3 | 1 | i | 3 | 3 | 0
N#Cc1ccc(Oc2cccc3cccnc23)c([N+](=O)[O-])c1 | x | 1 | i | -9 | -8 | 0
CN(C)C1=NC[C@H](Cc2ccccc2)N1CCc1cccc(F)c1 | x | -2 | x | -6 | -6 | 0
Cn1cc([N+](=O)[O-])c(C(=O)Nc2sc3c(c2C#N)CCC3)n1 | 1 | 1 | i | 1 | 4 | 0 | Cmpd fluor yeast=111;CaMdr1 efflux inh=0;Cdr2 pump inh=129;Cdr1 pump inh=0
O=C(CSc1nc2ccccc2nc1N1CCCCC1)NCc1ccc(Cl)cc1Cl | -24 | x | x | -8 | 1 | x
COc1cc(NC(=O)C2CCCCN2)ccc1OCC(C)C (stereo not given) | 0 | 15 | i | -3 | 0 | 0.5* | Cmpd fluor yeast=98;CaMdr1 efflux inh=0;Cdr2 pump inh=100;Cdr1 pump inh=0
CCn1cc(/C=C(\NC(=O)c2ccccc2F)C(=O)N2CCCC2)c2ccccc21 | 7 | -3 | + | x | x | 0
CN(C)c1ccc(/C=C2\SC(=S)N(Nc3ncc(C(F)(F)F)cc3Cl)C2=O)cc1 | -2 | 1 | i | -2 | -1 | 1.2* | Cmpd fluor yeast=+;CaMdr1 efflux inh=0;Cdr2 pump inh=237*;Cdr1 pump inh=1
O=C1OC(Nc2nc3ccccc3s2)c2ccccc21 (stereo not given) | x | 4 | i | 1 | 2 | 0
CCCN(CCC)C(=O)c1cc2c(=O)[nH]c3ccc(C)cc3c2s1 | 3 | -3 | i | 8 | 11 | 0
C=CCNC(=S)NNC(=O)COc1ccc(Cl)cc1Cl | 2 | 5 | i | -3 | 3 | 15* | Cmpd fluor yeast=104;CaMdr1 efflux inh=-1;Cdr2 pump inh=98;Cdr1 pump inh=0
Cc1ccc(CNC(=O)c2cc(-c3ccccc3)nn2CC2CC(c3cccnc3)=NO2)cc1 (stereo not given) | x | 2 | i | 3 | -1 | 0.8* | Cmpd fluor yeast=102;CaMdr1 efflux inh=0;Cdr2 pump inh=106;Cdr1 pump inh=0
Cc1cc2nc3s/c(=C/c4ccc(-c5ccccc5C(=O)O)o4)c(=O)n3c2cc1C | 23 | -3 | i | 0 | 11 | 0.9* | Cmpd fluor yeast=133;CaMdr1 efflux inh=0;Cdr2 pump inh=142;Cdr1 pump inh=0
Cc1nn(CCC(=O)NNC(=O)Nc2ccc(Cl)cc2)c(C)c1[N+](=O)[O-] | 4 | x | x | -3 | -5 | x
COc1cccc(OC)c1NC(=O)OCCN1CCCC12CCC(c1ccccc1)CC2 (stereo not given) | x | x | x | -23 | -26 | x
Cc1ccc2nc(/C(C#N)=C\c3ccc([N+](=O)[O-])o3)[nH]c2c1 | x | 86* | i | 13 | 16 | 18* | Cmpd fluor yeast=+;CaMdr1 efflux inh=8;Cdr2 pump inh=+;Cdr1 pump inh=0
O=S(=O)(NCc1ccncc1)c1ccc(F)cc1F | -5 | x | x | x | x | x
SMILES | NSD2 HMT inh | V-ATPase pHluor | Rce1 inh | NPR2 activator | NPR1 activator | Efflux pump mplx | others
Cc1sc2ncnc(N/N=C/c3cccc(O)c3)c2c1C | 1 | -4 | i | -2 | -3 | 0
COCCCn1c(=O)c2ccccc2n(Cc2ccc(C)cc2)c1=O | -7 | -3 | i | 19 | 18 | 0
Cc1ccc(S(=O)(=O)Nc2ccc(O)c(Sc3ncn[nH]3)c2)cc1 | 1 | 1 | i | 3 | 1 | 2.0* | Cmpd fluor yeast=105;CaMdr1 efflux inh=0;Cdr2 pump inh=95;Cdr1 pump inh=0
CCCCN1C(=O)N2Cc3ccccc3C2CS1(=O)=O (stereo not given) | x | x | x | -1 | -1 | x
CCCCCC[N+](C)(C)CC/C=C1/c2ccccc2Sc2ccc(Cl)cc21 | 6 | 0 | i | -13 | -15 | 0
CN1CCN(C(=O)/C(=C\c2cccs2)NC(=O)c2ccco2)CC1 | 1 | 0 | i | 4 | 2 | 9.7* | Cmpd fluor yeast=102;CaMdr1 efflux inh=0;Cdr2 pump inh=104;Cdr1 pump inh=0
CC(SCc1ccccc1)C(=O)N/N=C/c1ccc(OCC(=O)NCc2ccco2)cc1 (stereo not given) | -1 | 0 | i | 6 | 1 | 14* | Cmpd fluor yeast=118;CaMdr1 efflux inh=0;Cdr2 pump inh=94;Cdr1 pump inh=1
CCc1ccc(-c2cc3c(=O)n(CC(=O)NCCN4CCCCC4C)nc(C)n3n2)cc1 (stereo not given) | 2 | 1 | i | -4 | 6 | 1.0* | Cmpd fluor yeast=108;CaMdr1 efflux inh=0;Cdr2 pump inh=104;Cdr1 pump inh=0
O=C(NN1C(=O)/C(=C/c2ccc(O)c(O)c2)SC1=S)c1ccccc1 | x | 1 | i | -3 | -1 | 3.4* | Cmpd fluor yeast=116;CaMdr1 efflux inh=0;Cdr2 pump inh=118;Cdr1 pump inh=0
CCOc1ccc(NC(=O)NC2CCCc3ccccc32)cc1 (stereo not given) | -2 | 2 | i | 6 | -3 | 6.5* | Cmpd fluor yeast=103;CaMdr1 efflux inh=0;Cdr2 pump inh=109;Cdr1 pump inh=0
O=C(Nc1ccccc1O)c1ccccc1O | 0 | -4 | i | 3 | 9 | 1.1* | Cmpd fluor yeast=105;CaMdr1 efflux inh=0;Cdr2 pump inh=97;Cdr1 pump inh=0
COc1cccc(C(=O)N(CCN2CCOCC2)Cc2ccc(OC)c(OC)c2)c1 | 7 | x | x | -7 | 3 | x
CN(C)C(=O)COc1ccc2c(-c3ccccc3)cc(=O)oc2c1 | -2 | -1 | i | 0 | 0 | 0
Cc1cc(C)cc(OC(C)CCN2CCC(C(O)(c3ccccc3)c3ccccc3)CC2)c1 (stereo not given) | x | x | x | -1 | -9 | x
Cc1ccc(O)c(C(=O)CC(=O)c2ccccc2Cl)c1 | 1 | 0 | i | 3 | 1 | 0.6* | Cmpd fluor yeast=89;CaMdr1 efflux inh=0;Cdr2 pump inh=89;Cdr1 pump inh=0
